Compounds without any hit were thinned out: in the full panel of roughly 79,000, 15% have a hit. Calls of active or inactive are those of the source. Cut-off read from the data, not from the text of the source: active = growth inhibition above about 70%; inactive = the rest.

The experiment in a line: NCI Yeast Anticancer Drug Screen. Data for the rad50 strain (AID 155).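 Note: 0% = growth of vehicle-only cultures of the same strain.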 Conditions: S. cerevisiae rad50 strain growth inhibition; at 50.0 µM; hits give high values. The method, boiled down:
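A DNA repair-deficient yeast mutant serves as the test organism; compound-induced growth inhibition is calculated against vehicle-treated cells.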
In the case of `O=[N+]([O-])C(CO)CCCC(CO)[N+](=O)[O-]` (stereo not drawn), the growth inhibition was 11.7% (inactive). With `CN1CCC[N+](C)=C1c1ccc(N(C)C)cc1` the figure was -22.7% (inactive); with `COP1(=S)OCC2OC(n3cc(C)c(=O)[nH]c3=O)CC2O1` (stereo not drawn), 0.55% (inactive).

As for `CN(c1ccccc1)c1nc(=[N+]2CCCC2)ss1`, the growth inhibition was 11.6% (inactive). With `NC(Cc1ccccc1)c1nn[nH]n1` (stereo not drawn) the figure was -10.2% (inactive); with `O=C1NC(=O)C2(c3ccccc3)CCN1C2=O` (stereo not drawn), 1.35% (inactive).

Take `Cc1cc(C)c(CCN(C)C)c(C)c1C`: the growth inhibition was 8.7% (inactive). The same measure for `O=C1N=NC(Cl)c2ccccc21` (stereo not drawn): -20.6% (inactive); for `CN(C)c1ccc(C=O)cc1.[C-]#[O+].[C-]#[O+].[C-]#[O+].[Cr]`: -66.2% (inactive).

As for `CC12CC/C(=N/NC(=O)Cc3c[nH]c4ccccc34)C=C1CCC1C2CCC2(C)C(OC(=O)c3ccccc3)CCC12` (stereo not drawn), the growth inhibition is 35.8% (inactive). `COc1cccc(C2CC(=O)c3cccn32)c1` (stereo not drawn): the growth inhibition is 11.3% (inactive). For `COc1cc(CC(N)c2ccccc2)ccc1O` (stereo not drawn), the growth inhibition was -7.65% (inactive).

For `CCCCC1(CCSC(=S)OCC)C(=O)NC(=O)NC1=O`, the growth inhibition was 12.6% (inactive). With `CC(=O)Oc1ccc(CCN(C)C2CC3CCC2(C)C3(C)C)cc1OC(C)=O` (stereo not drawn) the figure was 51.4% (inactive); with `O=[N+]([O-])c1cccc(C(Cl)Cl)c1`, 30.5% (inactive).

`CCOP(=S)(NCCCOC)OCC`: the growth inhibition is 0.25% (inactive). With `CCOC(OC1=C(C#N)CCCC1)C(C)[Se]c1ccccc1` (stereo not drawn) the figure was 63% (inactive). The same measure for `FC(F)(F)[S-].FC(F)(F)[S-].[C-]#[O+].[C-]#[O+].[C-]#[O+].[C-]#[O+].[C-]#[O+].[C-]#[O+].[C-]#[O+].[C-]#[O+].[Mn].[Mn]`: 99.3% (active).

The values above are taken from PubChem BioAssay (NCI).
